The values below come from PubChem BioAssay (NCATS).

One may read the viability as a read-out of living cells in per cent, often relative to untreated cells.

Assay [1] concerns the target Aldehyde dehydrogenase, mitochondrial (Homo sapiens) (UniProt P05091). Description: qHTS for Inhibitors of the Aldehyde Dehydrogenase Family (ALDH2) Primary screen (AID 2061308).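 Also: plate controls were vehicle for no effect and reference inhibitor for full effect; nearly all actives have a fitted effect of over 55% in size.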
The target of assay [2] is Retinaldehyde dehydrogenase 3 (Homo sapiens) (UniProt P47895). Put plainly: qHTS for Inhibitors of the Aldehyde Dehydrogenase Family (ALDH1A3) Primary screen (AID 2061315;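 also: plate controls were DMSO vehicle for no effect and reference inhibitor for full effect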). (In general: In qHTS, concentration-response curves come from the screen itself.)
Assay [3] is described as follows: BET inhibitor-based combinations targeting novel dependencies in MECOM-rearranged (r) AML: SET-2 cell line (AID 2202231). Also: nearly all actives have a fitted effect of over 35% in size. Also: potency is read from the fitted curve at half-maximal effect.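 As to viability: plate controls were DMSO treated cells for no effect and wells without cells for full effect.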 To be noted: SET-2 AML cells viability, CellTiter-Glo luminescence, 48 h; viability: active compounds read low, concentration not given here. An outline of the steps: (§1)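 A 48 hr incubation preceded viability reading by CellTiter-Glo, with 15 min room-temperature development. Dose series had 11 points; normalization used DMSO and empty wells; AUC was computed and mean-centered per line as Z-AUC.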

A short description of assay [4]: BET inhibitor-based combinations targeting novel dependencies in MECOM-rearranged (r) AML: OCI-AML3 cell line (AID 2202232). Also: nearly all actives have a fitted effect of over 35% in size. Also: potency is read from the fitted curve at half-maximal effect. Conditions: Potency: OCI-AML3 viability. The procedure, abridged:
as §1

Assay [5] can be described thus: BET inhibitor-based combinations targeting novel dependencies in MECOM-rearranged (r) AML: MV-4-11 cell line (AID 2202233). Also: nearly all actives have a fitted effect of over 45% in size. Also: potency is read from the fitted curve at half-maximal effect. The procedure, abridged:
(§2)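 Each compound is tested in an 11-point concentration series against 500 seeded cells/well for 48 hr. The luminescent viability signal is normalized to DMSO and blank wells, then reduced to AUC and a cell-line-centred Z-AUC.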

The nature of assay [6]: BET inhibitor-based combinations targeting novel dependencies in MECOM-rearranged (r) AML: HNT-34 cell line (AID 2202234). Also: nearly all actives have a fitted effect of over 35% in size. Also: potency is read from the fitted curve at half-maximal effect. An outline of the steps:
as §2

Assay [7] in a line: BET inhibitor-based combinations targeting novel dependencies in MECOM-rearranged (r) AML: UCSD-AML1 cell line (AID 2202235). Also: nearly all actives have a fitted effect of over 40% in size. Also: potency is read from the fitted curve at half-maximal effect. An outline of the steps:
as §2

Assay [8] can be described thus: BET inhibitor-based combinations targeting novel dependencies in MECOM-rearranged (r) AML: AML-191 cell line (AID 2202236; also: nearly all actives have a fitted effect of over 35% in size; also: potency is read from the fitted curve at half-maximal effect). An outline of the steps:
as §1

A short description of assay [9]: BET inhibitor-based combinations targeting novel dependencies in MECOM-rearranged (r) AML: AML-194 cell line (AID 2202237; also: nearly all actives have a fitted effect of over 40% in size; also: potency is read from the fitted curve at half-maximal effect). An outline of the steps:
as §1

Assay [10] concerns the target Retinaldehyde dehydrogenase 3 (Homo sapiens) (UniProt P47895). Description: qHTS for Inhibitors of the Aldehyde Dehydrogenase Family (ALDH1A3) Confirmatory screens (AID 2061311). Also: potency is read from the fitted curve at half-maximal effect; nearly all actives have a fitted effect of over 60% in size.
Assay [11] deals with Retinal dehydrogenase 2 (Homo sapiens) (UniProt O94788). Put plainly: qHTS for Inhibitors of the Aldehyde Dehydrogenase Family (ALDH1A2) Confirmation screens (AID 2061314). Also: potency is read from the fitted curve at half-maximal effect; nearly all actives have a fitted effect of over 65% in size.
Assay [12] has as its target Aldehyde dehydrogenase 1A1 (Homo sapiens) (UniProt P00352). Put plainly: qHTS for Inhibitors of the Aldehyde Dehydrogenase Family (ALDH1A1) Confirmatory screens (AID 2061316). Also: potency is read from the fitted curve at half-maximal effect; nearly all actives have a fitted effect of over 65% in size.

Results filed as inconclusive are left out. A number with no mark means an inactive call. The source made the active and inactive calls. Calls follow the shape of the dose curve; as a rule, active = well fitted curve in the direction sought with a large enough effect; inconclusive = small, poorly fitted or top-dose-only effect, or another doubt; inactive = no such curve, though single readings can be large; an effect the other way counts as inactive or inconclusive.

As for `CC(=O)OC[C@H](N)C(=O)c1ccccc1`, the Potency entry in assay [1] and in assay [2] was “inactive” in each case.

`Cc1nnc2n1-c1sc(CCc3ccc(CC(C)C)cc3)cc1C(c1ccccc1Cl)=NC2C` (centres undefined): the Potency entry in assay [1] and in assay [2] was “inactive” each time.

As to `CCCCCOc1cc2c(cc1-c1cc(/C=C/C(=O)O)ccc1O)C(C)(C)CCC2(C)C`, the Potency entry in assay [1] and in [2] was “inactive” throughout.

On to `Cc1nn2c(=O)cc(N3CCNCC3)nc2s1`, for which the Potency entry in assay [1] and in [2] was “inactive” throughout.

For the compound `O=S(=O)(Nc1nccs1)c1ccc(NCc2cccc(F)c2O)cc1`, the Potency result in assay [1] and in [2] was “inactive” throughout.

On to `C/C=C(\C)C(=O)O[C@H]1CC2C(=C1C)[C@H]1OC(=O)[C@](C)(O)[C@]1(O)[C@H](OC(=O)CCC)C[C@@]2(C)OC(C)=O` (some centres undefined), for which the Potency result in [1] and in [2] was “inactive” throughout.

Consider `CCOc1ccc(CCNC(=O)c2cc3sccc3n2Cc2ccc(F)cc2F)cc1OCC`, for which the Potency result in assay [1] and in assay [2] was “inactive” in each case.

Regarding `Oc1cccc2cc(N3CCNCC3)cnc12`, the Potency result in assay [1] and in assay [2] was “inactive” throughout.

`C/C=C(/C)C(=O)O[C@H]1[C@@H]2[C@H](C)C(=O)O[C@@H]2C[C@@H](C)[C@@H]2C=CC(=O)[C@]21C`: the Potency entry in assay [1] and in assay [2] was “inactive” throughout.

On to `CC(=O)O[C@H]1CN2CCC1CC2`, for which the Potency result in [1] and in assay [2] was “inactive” each time.

Regarding `C[C@@H]1O[C@@H](O[C@H]2CC[C@@]3(C)C(CC[C@@H]4C3CC[C@]3(C)[C@@H](C5=CC(=O)OC5)CC[C@]43O)C2)[C@H](O[C@@H]2O[C@H](CO)[C@@H](O)[C@H](O)[C@H]2O)[C@H](O)[C@H]1O` (some centres undefined), the Potency entry in assay [1] and in assay [2] was “inactive” throughout.

As for `O=C1CCCC2=C1C(c1[nH]ncc1Cl)N=C(Nc1nc3ccc(F)cc3o1)N2` (centres undefined), the Potency entry in assay [1] and in assay [2] was “inactive” throughout.

`CC[C@H]1C2CC3[C@@H]4N(C)c5ccccc5[C@]45C[C@@H]([C@H]2[C@H]5O)N3[C@@H]1O`: the Potency result in [1] and in [2] was “inactive” in each case.

`CC(=O)O[C@H]1C[C@]2(O)[C@@H]3CC[C@@H]4C[C@@H](O)CC[C@]4(C)[C@H]3CC[C@]2(C)[C@H]1c1ccc(=O)oc1`: the Potency entry in assay [1] and in [2] was “inactive” throughout.

In the case of `Cc1sc2c(c1C)C(c1ccc(Cl)cc1)=N[C@@H](CC(=O)Nc1ccc(O)cc1)c1nnc(C)n1-2`, the Potency result in [1] and in assay [2] was “inactive” each time.

`CC[C@H]1C2CC3[C@@H]4N(C)c5ccccc5[C@]45C[C@@H]([C@H]2[C@H]5O)N3[C@H]1O`: the Potency result in assay [1] and in [2] was “inactive” each time.

For the compound `CC(C)C(=O)O[C@H]1[C@@H]2[C@H](C)C(=O)O[C@@H]2C[C@@H](C)[C@@H]2C=CC(=O)[C@]21C`, the Potency result in [1] and in assay [2] was “inactive” in each case.

For `CC1=C(C(=O)Nc2nccs2)C(c2ccccc2Br)N=C(Nc2nc3ccccc3o2)N1` (centres undefined), the Potency entry in assay [1] and in assay [2] was “inactive” each time.

As to `N#Cc1ccc(NC(=O)Nc2nnc(-c3ccncc3)s2)cc1Br`, the Potency entry in assay [1] and in [2] was “inactive” in each case.

Turning to `Nc1ncnc2c1ncn2[C@@H]1O[C@@H]2COP(O)(=S)O[C@H]2[C@H]1O` (some centres undefined), the activity change, negative = inhibition in [1] is 4.01% [at 11.2 µM]; in assay [2], 2.78% [at 11.2 µM].

`C=C1[C@@H](O)[C@]2(O)OC[C@]34C2[C@]2(C)C(C[C@H]3OC(=O)[C@H](O)[C@@]14O)C(C)=CC(=O)[C@H]2O` (some centres undefined): the Potency result in [1] and in assay [2] was “inactive” each time.

Consider `C#CCO[C@H]1CN2CCC1CC2`, for which the Potency result in [1] and in assay [2] was “inactive” in each case.

As to `CC[C@@H](C)[C@H]1C(=O)O[C@H](C(C)C)C(=O)N(C)[C@@H](C(C)C)C(=O)O[C@H](C(C)C)C(=O)N(C)[C@@H](C(C)C)C(=O)O[C@H](C(C)C)C(=O)N1C`, the Potency entry in [1] and in assay [2] was “inactive” throughout.

For `C[C@]12CC[C@H](O)C[C@H]1CC[C@@H]1[C@@H]2[C@H](O)C[C@]2(C)[C@@H](c3ccc(=O)oc3)CC[C@]12O`, the Potency entry in [1] and in assay [2] was “inactive” each time.

`C[n+]1cc(P(=S)(c2ccccc2)c2ccccc2)n2ccccc21`: the Potency result in assay [1] and in assay [2] was “inactive” in each case.

Take `Cc1c(P(=S)(c2ccccc2)c2ccccc2)[n+]2ccccc2n1C`: the Potency result in assay [1] and in [2] was “inactive” each time.

For `CC1=C(C(=O)Nc2nncs2)C(c2nn(C)cc2Cl)N=C(Nc2nc3ccccc3o2)N1` (centres undefined), the Potency result in [1] and in assay [2] was “inactive” in each case.

As for `C=C(CO)C(=O)O[C@H]1CC(=C)[C@@H]2C[C@H](O)C(=C)[C@@H]2[C@H]2OC(=O)C(=C)[C@@H]21`, the Potency entry in assay [1] and in assay [2] was “inactive” each time.

For the compound `COC1CCCC(C)OC(=O)Cc2cc(O)cc(O)c2C(=O)C1` (centres undefined), the Potency entry in assay [1] and in assay [2] was “inactive” each time.

As to `COC1CC(=O)C23C(=O)NC(CC(C)C)C2C(C)=C(C)C(OO)C3/C=C(\C)CCC(O)C1O` (centres undefined), the Potency entry in [1] and in [2] was “inactive” throughout.

Regarding `COC1C(O)C(C)OC(OC2C(CO)O[C@@H](O[C@@H]3CC4CCC5C(CC[C@]6(C)[C@@H](C7=CC(=O)OC7)CC[C@]56O)[C@@]4(C)[C@H](OC(C)=O)C3)C(O)C2O)C1O` (some centres undefined), the Potency result in assay [1] and in assay [2] was “inactive” throughout.

On to `CO[C@@H]1[C@H](O)[C@@H](O[C@@H]2C[C@H]3CC[C@@H]4C(CC[C@]5(C)[C@@H](C6=CC(=O)OC6)CC[C@]45O)[C@@]3(C)[C@H](O)C2)O[C@H](C)[C@@H]1O[C@@H]1O[C@H](CO)[C@@H](O)[C@H](O)[C@H]1O` (some centres undefined), for which the Potency result in assay [1] and in [2] was “inactive” throughout.

As for `Cc1cc(-c2nnc3n2CCCCC3)c(C)n1-c1cccnc1`, the Potency result in assay [1] and in assay [2] was “inactive” in each case.

As for `O=C(N[C@@H](COc1ccc2[nH]c(=O)[nH]c2c1)c1ccccc1)c1cccn(Cc2ccc(F)c(F)c2)c1=O`, the Potency entry in [1] and in assay [2] was “inactive” throughout. The viability in assay [3] was 94%. Also, in assay [4], the Potency was 10.5 µM (active).

Consider `O=C(C[C@@H]1NCCC[C@H]1O)Cn1cnc2ccccc2c1=O`, for which the Potency entry in [2] was “inactive”.

`O=P1(NCCCl)OCCCN1CCCl` (centres undefined): the viability in [3] is 115%. Also, the Potency result in [5], in assay [6], in assay [7], in [8] and in assay [9] was “inactive” each time.

On to `[Cl][Pt].[NH2-].[NH2-].c1ccncc1`, for which the Potency in [10] was 11.3 µM (active); in [11], 17.9 µM (active); in assay [12], 7.12 µM (active).

Consider `CN1C(=O)COc2c(C(=O)NC3CN4CCC3CC4)cc(Cl)cc21` (centres undefined), for which the viability in assay [3] was 95.7%. The Potency result in [4] and in [6] was “inactive” in each case.

With `CO[C@H]1CCC(O[C@H]2C[C@H]([C@]3(C)CC[C@]4(C[C@H](O)[C@@H](C)[C@@H]([C@@H](C)/C=C(\C)C(=O)[C@H](C)C[C@H](C)C(=O)O)O4)O3)O[C@]3(O[C@@H]([C@H]4O[C@@](O)(CO)[C@H](C)C[C@@H]4C)C[C@@H]3C)[C@@H]2C)O[C@@H]1C` (some centres undefined), the Potency was 1.48 µM (active) in assay [3]; 0.235 µM (active) in [4]; 372 nM (active) in assay [5]; 148 nM (active) in assay [6]; 1.66 µM (active) in [8].

`S=P(c1ccccc1)(c1ccccc1)c1c(-c2ccccc2)[nH]c2ccccc12`: the Potency result in assay [2] was “inactive”.

As to `COC(=O)[C@]12CCC(C)(C)C[C@H]1[C@H]1C(=O)C=C3[C@@]4(C)C=C(C#N)C(=O)C(C)(C)[C@@H]4CC[C@@]3(C)[C@]1(C)CC2`, the Potency in [3] is 2.35 µM (active); in [4], 2.63 µM (active); in [5] it was 417 nM (active); in assay [6], 1660 nM (active); in [9], 2.63 µM (active).

`Cc1[nH]nc2ccc(-c3cncc(OC[C@@H](N)Cc4c[nH]c5ccccc45)c3)cc12`: the Potency result in assay [1] and in [2] was “inactive” throughout. The Potency in assay [4] was 0.934 µM (active); in [5] it was 263 nM (active); in assay [7] it was 468 nM (active); in assay [8], 0.833 µM (active); in assay [9], 0.934 µM (active).

As to `Cc1nc2ccccn2c1P(=S)(c1ccccc1)c1ccccc1`, the Potency result in assay [2] is “inactive”.

As for `CC(C)C[C@H](CN)CC(=O)O`, in assay [3], the viability is 113%. For the same compound, the Potency entry in [4], in [5], in assay [6], in [7], in assay [8] and in [9] was “inactive” in each case.
